The panel holds about 79,000 compounds, 15% with a hit somewhere; the sample as a whole holds those more often. A number with no mark means an inactive call. Active and inactive are the calls of the source. Rule as the data show it: active = growth inhibition above about 70%; inactive = the rest.
Tests used:
[1] = NCI Yeast Anticancer Drug Screen. Data for the wt1 strain (AID 149);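 also: 0% = growth of vehicle-treated wt1 cultures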; conditions: S. cerevisiae wt1 strain (SPY 50644) growth inhibition, stronger effect = higher value
Procedure, shortened: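 Compounds are added to wt1 yeast cultures. Growth is then measured. Inhibition is expressed relative to vehicle-treated controls.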

[2] = NCI Yeast Anticancer Drug Screen. Data for the mgt1 strain (AID 153); conditions: S. cerevisiae mgt1 mutant growth inhibition, stronger effect = higher value
Procedure, shortened: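 Vehicle-normalized growth inhibition is determined in mgt1 yeast, a strain selected for a defined alteration in DNA repair or cell cycle control.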

[3] = NCI Yeast Anticancer Drug Screen. Data for the rad50 strain (AID 155);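 also: 0% = growth of vehicle-only cultures of the same strain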; conditions: S. cerevisiae rad50 strain growth inhibition, stronger effect = higher value
Procedure, shortened: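 Inhibition values express reduced yeast growth in compound-treated cultures relative to vehicle-treated controls.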

[4] = NCI Yeast Anticancer Drug Screen. Data for the mec2-1 strain (AID 157); conditions: S. cerevisiae mec2-1 strain, stronger effect = higher value
Procedure, shortened: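 Mutant yeast (mec2-1) grown with compound; growth inhibition relative to vehicle control reported.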

[5] = NCI Yeast Anticancer Drug Screen. Data for the rad14 strain (AID 159);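 also: 0% = growth of vehicle-treated control cultures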; conditions: S. cerevisiae rad14 strain growth inhibition, stronger effect = higher value
Procedure, shortened: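 A mutant yeast strain defective in DNA damage repair is treated with compound; inhibition of its growth is scored against untreated, vehicle-exposed cultures.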

[6] = NCI Yeast Anticancer Drug Screen. Data for the sgs1 mgt1 strain (AID 161);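 also: 0% = growth of cultures given vehicle only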; conditions: S. cerevisiae sgs1 mgt1 strain, stronger effect = higher value
Procedure, shortened: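 This yeast growth screen uses a strain with defined DNA-repair lesions; compound-treated growth is compared with vehicle-treated growth.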

[7] = NCI Yeast Anticancer Drug Screen. Data for the CLN2oe strain (AID 163);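 also: 0% = growth of vehicle-only control cultures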; conditions: S. cerevisiae CLN2oe strain, stronger effect = higher value
Procedure, shortened: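 Compounds are applied to yeast harbouring a defined cell-cycle control change; reduced growth compared with vehicle-treated controls gives the value.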

[8] = NCI Yeast Anticancer Drug Screen. Data for the cln2 rad14 strain (AID 165);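 also: 0% = growth equal to vehicle treated cultures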; conditions: S. cerevisiae cln2 rad14 strain, stronger effect = higher value
Procedure, shortened: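 Readout is yeast growth inhibition versus vehicle-treated controls, using a strain with cln2 and rad14 alterations exposed to compound.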

[9] = NCI Yeast Anticancer Drug Screen. Data for the bub3 strain (AID 167); conditions: S. cerevisiae bub3 mutant strain, stronger effect = higher value
Procedure, shortened: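 Steps: expose the mutant yeast strain to compound; grow alongside vehicle-treated cultures; measure growth; express inhibition against the vehicle cultures.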

[10] = NCI Yeast Anticancer Drug Screen. Data for the wt2 strain (AID 169);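 also: 0% = growth of vehicle-treated yeast cultures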; conditions: S. cerevisiae wt2 strain growth inhibition, stronger effect = higher value
Procedure, shortened: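 Against vehicle-treated controls, the growth of yeast exposed to each compound was compared, and the inhibition was recorded.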

[11] = NCI Yeast Anticancer Drug Screen. Data for the mlh1 strain (AID 171);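 also: 0% = growth of vehicle-treated control cultures of the same strain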; conditions: S. cerevisiae mlh1 strain growth inhibition, stronger effect = higher value
Procedure, shortened: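 Measured: yeast growth. Reference: vehicle-treated controls. Organism: strain with a defined alteration affecting DNA damage repair or cell cycle control, treated with compound.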

[12] = NCI Yeast Anticancer Drug Screen. Data for the sgs1 strain (AID 173);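 also: 0% = growth of vehicle-only control cultures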; conditions: S. cerevisiae sgs1 mutant, stronger effect = higher value
Procedure, shortened: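 Each compound was added to cultures of the altered yeast strain. Growth was recorded, and inhibition was derived by comparison with vehicle controls.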

[13] = NCI Yeast Anticancer Drug Screen. Data for the mlh1 rad18 strain (AID 175); conditions: S. cerevisiae mlh1 rad18 strain growth inhibition, stronger effect = higher value
Procedure, shortened: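 Genetically defined yeast (DNA repair-deficient) exposed to compounds; growth inhibition determined relative to vehicle.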

[14] = NCI Yeast Anticancer Drug Screen. Data for the rad18 strain (AID 177); conditions: S. cerevisiae rad18 mutant growth inhibition, stronger effect = higher value
Procedure, shortened: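 Vehicle-treated cultures served as the baseline for scoring compound-induced growth inhibition in DNA-repair-mutant yeast.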

[15] = at 5.0 µM (retest, dose inferred, filed as 0.5)
[16] = at 50.0 µM (retest, dose inferred, filed as 5.0)

Nc1nc(N)c2c(Cl)c(CNc3ccc(C(=O)NC(CC(=O)O)C(=O)O)cc3)ccc2n1 (stereo not drawn)
growth inhibition ([1]; at 1.2 µM): 19% | growth inhibition ([1]; at 3.7 µM): 15% | growth inhibition ([1]; at 11.0 µM): 17% | growth inhibition ([1]; at 33.0 µM): 42% | growth inhibition ([1]; at 100.0 µM): 74% (active) | growth inhibition ([2]; at 1.2 µM): 6% | growth inhibition ([2]; at 3.7 µM): -3% | growth inhibition ([2]; at 11.0 µM): -2% | growth inhibition ([2]; at 33.0 µM): 30% | growth inhibition ([2]; at 100.0 µM): 55% | growth inhibition ([3]; at 1.2 µM): 12% | growth inhibition ([3]; at 3.7 µM): 18% | growth inhibition [3, 15]: 8% | growth inhibition ([3]; at 11.0 µM): 14% | growth inhibition ([3]; at 33.0 µM): 65% | growth inhibition [3, 16]: 47% | growth inhibition ([3]; at 50.0 µM): 77.5% (active) | growth inhibition ([3]; at 100.0 µM): 80% (active) | growth inhibition ([4]; at 1.2 µM): 14% | growth inhibition ([4]; at 3.7 µM): 28% | growth inhibition [4, 15]: 0% | growth inhibition ([4]; at 11.0 µM): 75% (active) | growth inhibition ([4]; at 33.0 µM): 93% (active) | growth inhibition [4, 16]: 90% (active) | growth inhibition ([4]; at 50.0 µM): 87.8% (active) | growth inhibition ([4]; at 100.0 µM): 95% (active) | growth inhibition ([5]; at 1.2 µM): -8% | growth inhibition ([5]; at 3.7 µM): -11% | growth inhibition ([5]; at 11.0 µM): -18% | growth inhibition ([5]; at 33.0 µM): 44% | growth inhibition ([5]; at 100.0 µM): 78% (active) | growth inhibition [6, 15]: 20% | growth inhibition [6, 16]: 50% | growth inhibition ([6]; at 50.0 µM): 55.5% | growth inhibition ([7]; at 1.2 µM): -5% | growth inhibition ([7]; at 3.7 µM): 15% | growth inhibition ([7]; at 11.0 µM): 12% | growth inhibition ([7]; at 33.0 µM): 22% | growth inhibition ([7]; at 100.0 µM): 34% | growth inhibition [8, 15]: 20% | growth inhibition [8, 16]: 16% | growth inhibition ([8]; at 50.0 µM): 19.4% | growth inhibition ([9]; at 1.2 µM): 3% | growth inhibition ([9]; at 3.7 µM): -10% | growth inhibition [9, 15]: -9% | growth inhibition ([9]; at 11.0 µM): 14% | growth inhibition ([9]; at 33.0 µM): 7% | growth inhibition [9, 16]: 26% | growth inhibition ([9]; at 50.0 µM): 43.5% | growth inhibition ([9]; at 100.0 µM): 72% (active) | growth inhibition ([10]; at 1.2 µM): -42% | growth inhibition ([10]; at 3.7 µM): -44% | growth inhibition ([10]; at 11.0 µM): -42% | growth inhibition ([10]; at 33.0 µM): -1% | growth inhibition ([10]; at 100.0 µM): 28% | growth inhibition ([11]; at 1.2 µM): 16% | growth inhibition ([11]; at 3.7 µM): 12% | growth inhibition ([11]; at 11.0 µM): 1% | growth inhibition ([11]; at 33.0 µM): 25% | growth inhibition ([11]; at 100.0 µM): 44% | growth inhibition ([12]; at 1.2 µM): 30% | growth inhibition ([12]; at 3.7 µM): 22% | growth inhibition ([12]; at 11.0 µM): 31% | growth inhibition ([12]; at 33.0 µM): 45% | growth inhibition ([12]; at 100.0 µM): 66% | growth inhibition [13, 15]: 12% | growth inhibition [13, 16]: 46% | growth inhibition ([13]; at 50.0 µM): 52.1% | growth inhibition ([14]; at 1.2 µM): 48% | growth inhibition ([14]; at 3.7 µM): 54% | growth inhibition ([14]; at 11.0 µM): 57% | growth inhibition ([14]; at 33.0 µM): 78% (active) | growth inhibition ([14]; at 100.0 µM): 84% (active)

From PubChem BioAssay (NCI)
